High-throughput results as filed in PubChem.
MCF10A rereplic: DNA re-replication induction in MCF 10a cells; 2.9% of 350,000 active; AID 624296; MCF 10A DNA re-replication, Hoechst nuclear intensity, 48 h; Potency, µM (top dose mostly 46.1 µM), for the others: at the highest dose activity, positive = re-replication, most hits filed as activators; note: potency is the fitted concentration of half-maximal effect; % of control where 0% means no effect; nearly all actives have a fitted effect of over 50% in size
TDP1 cell CPT: DT40-hTDP1 cell growth loss with CPT; chicken DT40 Tdp1-/-;hTDP1 cells + 20 nM CPT, ATP luminescence, 48 h; Potency, µM (doses to about 46.2 µM), without a hit: top-dose activity change, negative = growth inhibition, actives largely listed as inhibitors; 12% of 420,000 active; AID 686979; note: potency is the fitted concentration of half-maximal effect; % is set by controls: 0 for no effect and ±100 for the full control effect; nearly all actives have a fitted effect of over 55% in size
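Chicken DT40 Tdp1-/- cells complemented with human TDP1, 400 cells/well, exposed to compounds plus 20 nM camptothecin for at least 48 h at 37 C; viability read as ATP content by CellTiter-Glo luminescence.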
DT40 TDP1 no CPT: qHTS for Inhibitors of human tyrosyl-DNA phosphodiesterase 1 (TDP1): qHTS in cells in absence of CPT; DT40 Tdp1-/- hTDP1 cells, no CPT, ATP luminescence, 48 h; 15% of 420,000 active; Potency, µM (doses to about 46.2 µM), for the others: at the top dose activity change, negative = growth inhibition, actives largely listed as inhibitors; note: potency is the fitted concentration of half-maximal effect; % is set by controls: 0 for no effect and ±100 for the full control effect; nearly all actives have a fitted effect of over 55% in size
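Growth of hTDP1-complemented DT40 Tdp1-knockout cells is measured by ATP luminescence after at least 48 hr compound exposure at 37 °C, with DMSO substituting for the 20 nM CPT used in the parallel screen.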
IL-1B inflam inh: blocks inflammasome-driven IL-1 beta release; activity change, % at 57.5 µM; 4.7% of 360,000 active; THP-1 LPS/ATP IL-1B secretion, AlphaLISA, 16 h; hits give low values; AID 743279; in the data active = activity change below about -50%; inconclusive = mostly about -30% to -49%; note: % is set by controls: 0 for no effect and ±100 for the full control effect
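THP-1 cells pretreated 1 hr with compounds (up to 57.5 uM final), then stimulated with LPS (250 ng/mL final) plus ATP (1.25 mM final); secreted IL-1B measured by AlphaLISA after 16 hr, decreased signal indicating inhibition.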
Chronic BCR inh: inhibitors of chronic active B-cell receptor signaling; ABC-DLBCL IkBa-CBG/CBR reporter, luminescence ratio, 4 h; Potency, µM (highest dose often 46.1 µM), for the others: at the highest dose activity change, negative = inhibition, hits mostly inhibitors; 0.05% of 340,000 active; active = well fitted inhibition curve with a large enough effect in the signal ratio, with a control signal flat, not every such curve was filed as active; inconclusive = small, poorly fitted or top-dose-only effect, or effect the other way, or a change in a side signal; the % refers to the signal ratio;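 note: potency is the fitted concentration of half-maximal effect; plate controls were basal doxycycline-induced cells for no effect and cells given 10 µM MG132 for full effect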
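Compounds up to 46 uM were incubated four hours with TMD8 cells whose green CBG68 luciferase is fused to IkappaBalpha; red CBR luminescence normalised the signal, and concentration-effect curves were fitted to fusion, red and ratio data.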
SW480 rereplic: DNA re-replication induction in SW480 cells; SW480 DNA re-replication, Hoechst DNA content imaging, 48 h; Potency, µM (doses to about 46.1 µM), for the others: at the top dose re-replication activation, most hits filed as activators; 1.8% of 340,000 active; note: potency is the fitted concentration of half-maximal effect; % of control where 0% means no effect; nearly all actives have a fitted effect of over 55% in size
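Per well, 250 cells were exposed to pinned compound for 48 hr. Nuclear DNA was visualised with Hoechst (40 min, 37 C) and total object intensity recorded by fluorescence scanning.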
Numbers without * were called inactive; ? = inconclusive; . = no result shown; [ ] = dose if it differs, or a comment. Only some compounds are listed: those with a hit (about 19% of all), similar ones and a draw of the others. Unless noted, calls come from the whole dose curve; as a rule, active = well fitted curve in the direction sought with a large enough effect; inconclusive = small, poorly fitted or top-dose-only effect, or another doubt; inactive = no such curve, though single readings can be large; an effect the other way counts as inactive or inconclusive.

SMILES	MCF10A rereplic	TDP1 cell CPT	DT40 TDP1 no CPT	IL-1B inflam inh	Chronic BCR inh	SW480 rereplic
CC(=O)NC1=NN(C(C)=O)C(C)(c2ccco2)S1 (configuration not stated)	?	-7%	-17%	31	?	?
N=c1ccn(CC(=O)c2ccc(-c3ccccc3)cc2)cc1	7%	4.6µM*	2.9µM*	-69*	?	-6%
CCCn1c(NC(=O)c2ccc([N+](=O)[O-])o2)nc2ccccc21	?	21µM*	?	-20	?	21µM*
Nc1nc(-c2ccc(-n3nncc3-c3ccco3)cc2)cs1	23µM*	?	?	-13	?	21%
CCCCC(NC(=O)Cc1c(C)c2cc3c(-c4ccccc4)coc3c(C)c2oc1=O)C(=O)O (configuration not stated)	21µM*	32%	-9%	27	-11%	-4%
O=C(CC(=O)Nc1ccccc1[N+](=O)[O-])Nc1ccccc1[N+](=O)[O-]	2%	-3%	-11%	-64*	0%	2%
CNC(=S)N/N=C1\CC(c2ccccc2)Oc2ccccc21 (configuration not stated)	17%	5.2µM*	2.6µM*	25	-28%	1%
CCOC(=O)c1ccccc1NC(=O)c1cc(S(=O)(=O)N2CCOCC2)ccc1F	1%	?	?	-54*	10%	-2%
C[C@@H]1COC(=O)[C@H](Cc2ccc(F)cc2)CC/C=C\C[C@@H](CC(=O)NCCO)C(=O)N1	-6%	1%	-6%	19	0%	-10%
O=C1c2ccccc2C(Nc2ccc3nc(-c4cccnc4)[nH]c3c2)N1Cc1ccco1 (configuration not stated)	-9%	9.2µM*	7.3µM*	0	?	-5%
CCCNC(=O)CSc1nc2ccccc2nc1Cc1ccc(Cl)cc1	.	1%	?	.	.	.
CC(=O)c1cccc(NC(=O)c2cc(-c3ccco3)on2)c1	7%	-4%	-28%	3	-18%	-13%
O=C(Nc1cccc(Cl)c1)Nc1ccc(Br)cc1F	?	21µM*	12µM*	-59*	?	?
COc1cc(-c2cc3nc(NCCOc4ccccc4)ccn3n2)cc(OC)c1OC	.	2.6µM*	2.3µM*	12	.	.
CCc1nc2c(OCC3CCCCC3)cccn2c1N(C=O)Cc1ccc(OC)cc1	.	21µM*	21µM*	-9	.	.
CCOc1cc(-c2sc(Nc3ccccc3)n[n+]2C)ccc1OC	3%	?	-23%	-5	-12%	-7%
Cc1ccc(C2c3c(-c4ccccc4O)n[nH]c3C(=O)N2CCc2ccccc2)cc1 (configuration not stated)	.	?	-106%	.	.	.
COc1ccc(C(=O)c2[nH]c(N)c(C(=O)NCCc3c[nH]c4ccccc34)c2-c2ccc(C(F)(F)F)cc2)cc1	.	16µM*	21µM*	0	.	.
COc1cc(O)c2c(c1)OC(c1ccc(O)cc1)CC2=O (configuration not stated)	?	?	16µM*	-15	?	5%
CC(=O)c1ccc(OCCCC(=O)NCc2nnc3ccccn23)cc1	8%	10%	1%	11	-8%	-266%
C=CCn1c(=O)c(C(=O)Nc2ccccc2O)c(O)c2ccccc21	20%	-15%	-10%	24	?	0%
